Where “and” joins values, the source holds several entries; their conditions need not be identical. Equal entries are not always repeated. Records with an inconclusive call do not appear. Calls of active or inactive are those of the source. The call rests on the fitted dose curve; in most records, active means well fitted curve in the direction sought with a large enough effect; inconclusive means small, poorly fitted or top-dose-only effect, or another doubt; inactive means no such curve, though single readings can be large; an effect the other way counts as inactive or inconclusive.
Tests used:
HaCat [1] = experiment: Cytotoxic Profiling of Annotated Libraries Using Quantitative High-Throughput Screening (AID 1296008); conditions: Five cell lines viability, CellTiter-Glo ATP luminescence, 48-72 h; max response: active compounds read low; further: nearly all actives have a fitted effect of over 60% in size
Method in brief: (§1)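 Compounds were pin-transferred onto cells and incubated 48 or 72 hr at 37 degree Celsius, 95% humidity. CellTiter-Glo was added, plates sat 10 min at room temperature, then ATP-coupled luminescence was imaged as the viability read-out.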

KB-3-1 = experiment: as above; conditions: Five cell lines viability, CellTiter-Glo ATP luminescence, 48-72 h; max response: active compounds read low
Method in brief: as §1

NIH3T3 = experiment: as above; conditions: Five cell lines viability, CellTiter-Glo ATP luminescence, 48-72 h; max response: active compounds read low
Method in brief: as §1

MCC-13 = experiment: qHTS assay to identify novel small-molecules to repurpose for Merkel cell carcinoma treatment (AID 1296009); conditions: MCC and control cell lines, CellTiter-Glo viability, 72 h; series mostly up to 46 µM; further: nearly all actives have a fitted effect of over 60% in size
Method in brief: (§2)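 Cells exposed to NPC (8-point) and MIPE (11-point) compound dilutions for 72 hr at 37 degree celsius; viability read by CellTiter-Glo luminescence, normalized to no-cell and DMSO in-plate controls.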

MKL-1 = experiment: as above; conditions: MCC and control cell lines, CellTiter-Glo viability, 72 h; series mostly up to 46 µM
Method in brief: as §2

MKL-2 = experiment: as above; conditions: MCC and control cell lines, CellTiter-Glo viability, 72 h; series mostly up to 46 µM
Method in brief: as §2

UISO = experiment: as above; conditions: MCC and control cell lines, CellTiter-Glo viability, 72 h; series mostly up to 46 µM
Method in brief: as §2

WaGa = experiment: as above; conditions: MCC and control cell lines, CellTiter-Glo viability, 72 h; series mostly up to 46 µM
Method in brief: as §2

C33A = experiment: Primary qHTS to identify gynecologic anti-cancer compounds using libraries of approved drugs and bioactive compounds (AID 1345084); conditions: Gynecologic cancer cell panel viability, ATPlite luminescence, 48 h; series mostly up to 57.5 µM; further: nearly all actives have a fitted effect of over 55% in size
Method in brief: (§3)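 Measured: luminescence after ATPlite addition (15 min, RT). Exposure: 48 h, 37 C, 5% CO2.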

CAOV3 = experiment: as above; conditions: Gynecologic cancer cell panel viability, ATPlite luminescence, 48 h; series mostly up to 57.5 µM
Method in brief: as §3

CASKI = experiment: as above; conditions: Gynecologic cancer cell panel viability, ATPlite luminescence, 48 h; series mostly up to 57.5 µM
Method in brief: as §3

Es-2 = experiment: as above; conditions: Gynecologic cancer cell panel viability, ATPlite luminescence, 48 h; series mostly up to 57.5 µM
Method in brief: as §3

HeLa = experiment: as above; conditions: Gynecologic cancer cell panel viability, ATPlite luminescence, 48 h; series mostly up to 57.5 µM
Method in brief: as §3

Hek293T [2] = experiment: as above; conditions: Gynecologic cancer cell panel viability, ATPlite luminescence, 48 h, control line for the selectivity index; series mostly up to 57.5 µM
Method in brief: as §3

JEG-3 = experiment: as above; conditions: Gynecologic cancer cell panel viability, ATPlite luminescence, 48 h; series mostly up to 57.5 µM
Method in brief: as §3

OV90 = experiment: as above; conditions: Gynecologic cancer cell panel viability, ATPlite luminescence, 48 h; series mostly up to 57.5 µM
Method in brief: as §3

MCC-26 = experiment: qHTS assay to identify novel small-molecules to repurpose for Merkel cell carcinoma treatment (AID 1296009); conditions: MCC and control cell lines, CellTiter-Glo viability, 72 h; series mostly up to 46 µM; further: nearly all actives have a fitted effect of over 60% in size
Method in brief: as §2

HACAT [3] = experiment: as above; conditions: MCC and control cell lines, CellTiter-Glo viability, 72 h; at 44.8 µM (top of the series) unless noted
Method in brief: as §2

HEK293T [4] = experiment: as above; conditions: MCC and control cell lines, CellTiter-Glo viability, 72 h; at 44.8 µM (top of the series) unless noted
Method in brief: as §2
On the % scale 0 is the no-effect control and ±100 the full control effect; potency means the concentration at half of the fitted maximal effect.

CC(C)C1CCC(C(=O)N[C@H](Cc2ccccc2)C(=O)O)CC1 (some centres undefined)
inactive: max response (HaCat [1]) -8.21% and -7.47% | max response (KB-3-1) 4.69% and 4.96% | max response (NIH3T3) 0.816% and -0.595% | Potency (MCC-13) | Potency (MKL-1) | Potency (MKL-2) | Potency (UISO) | Potency (WaGa) | Potency (C33A) | Potency (CAOV3) | Potency (CASKI) | Potency (Es-2) | Potency (HeLa) | Potency (Hek293T [2]) | Potency (JEG-3) | Potency (OV90)

COc1ccc2cc3[n+](cc2c1OC)CCc1cc2c(cc1-3)OCO2
inactive: max response (NIH3T3) -15.5% and -8.88% | Potency (MCC-13) | Potency (MCC-26)
active: Potency (KB-3-1) 20.6 µM and 13.2 µM | Potency (MKL-1) 1.88 µM and 2.96 µM | Potency (MKL-2) 841 nM and 1.48 µM | Potency (UISO) 9.44 µM and 14.8 µM | Potency (WaGa) 2.09 µM | Potency (C33A) 8.91 µM | Potency (CASKI) 2.24 µM | Potency (Es-2) 15.8 µM | Potency (OV90) 5.62 µM

OCc1ccc(-c2nn(Cc3ccccc3)c3ccccc23)o1
active: Potency (MKL-2) 18.7 µM | Potency (UISO) 11.8 µM
inactive: outcome (KB-3-1) | Potency (MCC-13) | Potency (MCC-26)

Oc1c(Cl)cc(Cl)c2cccnc12
inactive: max response (KB-3-1) -16.3% | Potency (MCC-13) | Potency (MCC-26) | Potency (CASKI) | Potency (HeLa)
active: Potency (NIH3T3) 23.7 µM | Potency (MKL-1) 5.31 µM | Potency (MKL-2) 3.76 µM | Potency (UISO) 13.3 µM | Potency (WaGa) 11.9 µM | Potency (Es-2) 20 µM

Cc1ncc([N+](=O)[O-])n1CCO
inactive: Potency (C33A) | Potency (CAOV3) | Potency (CASKI) | Potency (Es-2) | Potency (HeLa) | Potency (Hek293T [2]) | Potency (JEG-3) | Potency (OV90)

CC1(C)[C@H](C(=O)O)N2C(=O)C[C@H]2S1(=O)=O
inactive: Potency (C33A) | Potency (CAOV3) | Potency (CASKI) | Potency (Es-2) | Potency (Hek293T [2]) | Potency (JEG-3) | Potency (OV90)

NC(=O)c1cccnc1
inactive: outcome (HACAT [3]) | outcome (HEK293T [4]) | Potency (MCC-13) | Potency (MKL-1) | Potency (MKL-2) | Potency (UISO) | Potency (WaGa) | Potency (C33A) | Potency (CASKI) | Potency (Es-2) | Potency (Hek293T [2]) | Potency (JEG-3) | Potency (OV90)

COC(=O)Nc1nc2ccc(Sc3ccccc3)cc2[nH]1
active: Potency (KB-3-1) 1.66 µM | Potency (NIH3T3) 0.668 µM | Potency (MKL-2) 3.32 µM | Potency (Es-2) 2.82 µM | Potency (OV90) 10 µM
inactive: max response (HaCat [1]) -7.21%

NC(=O)c1ccc2[nH]ccc2c1
inactive: max response (HaCat [1]) 0.172% | max response (KB-3-1) 5.8% | max response (NIH3T3) -9.23% | Potency (MCC-13) | Potency (MKL-1) | Potency (MKL-2) | Potency (UISO) | Potency (WaGa)

NC(N)=NC(N)=NCCc1ccccc1
inactive: Potency (CAOV3) | Potency (Hek293T [2]) | Potency (JEG-3)

N=C(N)c1ccc(OCCCCCOc2ccc(C(=N)N)cc2)cc1
inactive: Potency (CAOV3) | Potency (CASKI) | Potency (Es-2) | Potency (HeLa) | Potency (JEG-3)

Cc1c(-c2ccc(O)cc2)n(Cc2ccc(OCCN3CCCCCC3)cc2)c2ccc(O)cc12
inactive: Potency (Hek293T [2]) | Potency (JEG-3)

CCc1c2c(nc3ccc(OC(=O)N4CCC(N5CCCCC5)CC4)cc13)-c1cc3c(c(=O)n1C2)COC(=O)[C@]3(O)CC
active: Potency (HaCat [1]) 23.7 µM and 4.18 µM | Potency (NIH3T3) 14.8 µM | Potency (MKL-1) 1.88 µM and 1.87 µM | Potency (MKL-2) 944 nM and 296 nM | Potency (UISO) 0.833 µM | Potency (WaGa) 422 nM and 662 nM | Potency (Es-2) 14.1 µM
inactive: max response (KB-3-1) 43.3% | Potency (HeLa) | Potency (Hek293T [2]) | Potency (JEG-3) | Potency (OV90)

CC(=O)[C@H]1CC[C@H]2[C@@H]3CCC4=CC(=O)CC[C@]4(C)[C@H]3CC[C@]12C
inactive: max response (NIH3T3) -0.969% | Potency (MCC-13) | Potency (MKL-1)

Cc1nnc(NS(=O)(=O)c2ccc(N)cc2)s1
inactive: Potency (C33A) | Potency (CAOV3) | Potency (CASKI) | Potency (Es-2) | Potency (HeLa) | Potency (Hek293T [2]) | Potency (JEG-3) | Potency (OV90)
